Results filed as inconclusive are left out. Calls of active or inactive are those of the source. Unless noted, calls follow the shape of the dose curve; as a rule, active = well fitted curve in the direction sought with a large enough effect; inconclusive = small, poorly fitted or top-dose-only effect, or another doubt; inactive = no such curve, though single readings can be large; an effect the other way counts as inactive or inconclusive.
Assays:
[1] = qHTS for Inhibitors of Plasmodium falciparum (DD2) proliferation (AID 504314);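 also: parasite DNA measured by SYBR Green fluorescence after red cell lysis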
How it was run: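 SYBR Green growth assay: 72 h compound exposure of infected red cells (2.5% hematocrit, 0.3% parasitemia), then lysis and overnight dye staining, fluorescence 485/535 nm. Values scaled between DMSO and 0.29 uM artemisinin controls.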

[2] = qHTS for Inhibitors of Plasmodium falciparum (GB4) proliferation (AID 504315); also: nearly all actives have a fitted effect of over 50% in size
How it was run: (§1)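 Parasite growth measured as SYBR Green DNA fluorescence (ex 485, em 535 nm) after overnight lysis following 72 h culture at 37 °C, 0.3% parasitemia, 2.5% hematocrit. Values normalized against DMSO and 0.29 uM artemisinin controls, with plate-stack correction.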

[3] = qHTS for Inhibitors of Plasmodium falciparum (7G8) proliferation (AID 504316); also: series mostly up to about 6.7 µM; nearly all actives have a fitted effect of over 65% in size
How it was run: as §1

[4] = qHTS for Inhibitors of Plasmodium falciparum (HB3) proliferation (AID 504318); also: nearly all actives have a fitted effect of over 60% in size
How it was run: as §1

[5] = target: Atrial natriuretic peptide receptor 1 (Homo sapiens) (UniProt P16066); experiment: Natriuretic polypeptide receptor (hNpr1) antagonism - Pilot CMLD screen (AID 1347052; calls by dose curve;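 also: HEK293 cells with hNpr1 stimulated by hNppA peptide at 0.1 nM; cGMP level read as GloSensor luciferase luminescence after agonist stimulation; series mostly up to about 9.2 µM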)
[6] = qHTS for Inhibitors of Plasmodium falciparum (CP250) proliferation (AID 504320)
How it was run: as §1

Measured: Potency

Chain of Atrial natriuretic peptide receptor 1 (Homo sapiens) (P16066 whole entry, looked up): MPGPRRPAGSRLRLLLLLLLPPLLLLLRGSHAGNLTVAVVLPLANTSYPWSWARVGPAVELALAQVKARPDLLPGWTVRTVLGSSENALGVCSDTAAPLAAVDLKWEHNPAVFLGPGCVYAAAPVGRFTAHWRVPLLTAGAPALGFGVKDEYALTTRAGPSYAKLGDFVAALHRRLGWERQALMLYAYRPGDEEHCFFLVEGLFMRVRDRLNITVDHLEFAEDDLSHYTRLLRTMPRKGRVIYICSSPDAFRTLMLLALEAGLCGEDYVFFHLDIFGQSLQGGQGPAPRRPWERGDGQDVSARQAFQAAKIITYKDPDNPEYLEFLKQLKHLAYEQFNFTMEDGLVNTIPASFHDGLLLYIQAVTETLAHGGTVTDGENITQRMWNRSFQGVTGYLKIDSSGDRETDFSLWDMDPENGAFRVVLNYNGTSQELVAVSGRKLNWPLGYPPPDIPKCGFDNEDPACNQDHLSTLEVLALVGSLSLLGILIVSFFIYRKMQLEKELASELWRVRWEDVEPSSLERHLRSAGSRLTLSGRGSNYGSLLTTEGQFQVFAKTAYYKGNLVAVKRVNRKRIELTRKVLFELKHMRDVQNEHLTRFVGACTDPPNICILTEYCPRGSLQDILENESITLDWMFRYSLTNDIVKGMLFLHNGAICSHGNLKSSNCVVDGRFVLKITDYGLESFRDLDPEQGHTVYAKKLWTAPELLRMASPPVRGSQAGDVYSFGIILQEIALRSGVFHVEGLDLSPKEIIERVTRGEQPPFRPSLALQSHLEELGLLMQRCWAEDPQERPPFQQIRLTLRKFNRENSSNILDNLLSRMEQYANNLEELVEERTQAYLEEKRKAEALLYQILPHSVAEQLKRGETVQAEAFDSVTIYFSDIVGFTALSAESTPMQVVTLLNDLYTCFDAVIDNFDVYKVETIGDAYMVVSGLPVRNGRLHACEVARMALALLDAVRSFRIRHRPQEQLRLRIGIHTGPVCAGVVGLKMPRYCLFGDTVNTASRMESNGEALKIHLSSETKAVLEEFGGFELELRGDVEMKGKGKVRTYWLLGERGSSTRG

COC(=O)C1=C(C(=O)OC)[C@@H]2N(C)c3ccc(OC)cc3[C@@]23C[C@@H](C(=O)OC)N(C(=O)c2cccs2)C3=N1
not listed: [6]
inactive: all other assays above

CC#CCN1C(=O)N(C)C(c2ccccc2)C(C(=O)OC)=C1C (configuration not stated)
inactive: all assays above

CC(C)C(=O)NC(=O)[C@@H]1CCCN1C(=O)C=Cc1ccccc1
inactive: all assays above

C=CCCN1C=C(C(=O)OCC)C(c2ccccc2)NC1=O (configuration not stated)
inactive: all assays above

COC1=C[C@H](C(=O)NCCOC(C)=O)[C@H](C)[C@@H](c2ccccc2)CC1=O
inactive: all assays above

COC1=C[C@H](C(=O)NCc2ccccc2)[C@H](C)[C@@H](c2ccccc2)CC1=O
inactive: all assays above

COC(=O)CCCC1=CC2=CC(=O)C(C)(OC(=O)c3cccs3)C(=O)C2=CN1CCCOC(C)C (configuration not stated)
inactive: all assays above

CCN1C(=NCc2ccc(OC)cc2)NC(c2cccc(C(F)(F)F)c2)C(C(=O)OC)=C1C (configuration not stated)
inactive: all assays above
